The panel holds about 83,000 compounds, 20% with a hit somewhere; the sample as a whole holds those more often.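 Plates (96-well) were seeded with cells, treated with compound at one concentration, and incubated for 48 hours before percent growth was determined.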 A number with no mark means an inactive call. Activity calls are given as the source filed them. The calls were made as follows: active = growth percent below 10; inactive = the rest.
How the values were obtained:
Test in all cases: NCI-60 one-dose screen, 48 h (100 = growth as untreated, 0 = no growth, -100 = all killed)
Conditions in all cases: 10 µM unless noted
SR leukemia = system: SR leukemia
RPMI-8226 leukemia = system: RPMI-8226 leukemia
OVCAR-8 ovarian = system: OVCAR-8 ovarian
OVCAR-5 ovarian = system: OVCAR-5 ovarian
OVCAR-4 ovarian = system: OVCAR-4 ovarian
SK-OV-3 ovarian = system: SK-OV-3 ovarian
IGROV1 ovarian = system: IGROV1 ovarian
HS 578T breast = system: HS 578T breast
NCI/ADR-RES ovarian = system: NCI/ADR-RES ovarian

Row | SMILES | growth (SR leukemia) | growth (RPMI-8226 leukemia) | growth (OVCAR-8 ovarian) | growth (OVCAR-5 ovarian) | growth (OVCAR-4 ovarian) | growth (SK-OV-3 ovarian) | growth (IGROV1 ovarian) | growth (HS 578T breast) | growth (NCI/ADR-RES ovarian)
1 | COc1c(N2CC3CCCNC3C2)c(F)cc2c(=O)c(C(=O)N/N=C/c3ccc4c(c3)OCO4)cn(C3CC3)c12 (configuration not stated) | -24.3% (active) | 60.9% | 54% | 87.3% | 90.5% | 99.7% | 51% | 103% | 63.6%
2 | CCNC(=O)N1CCc2cc(OC)c(OCCc3ccc(OC)c(N)c3)cc2C1c1cc(C)c(C)cc1C (configuration not stated) | 15.1% | 32.4% | 39% | 51.7% | 62.6% | 61.4% | 31.9% | 36.1% | 
3 | Nc1nc(-c2cccc([N+](=O)[O-])c2)c(N=Nc2ccc(Br)cc2)s1 | 50.7% | 15% | -28.7% (active) | -12.1% (active) | -33.2% (active) | -83.7% (active) | -13.3% (active) | 0.349% (active) | -21.7% (active)
4 | COc1ccc(C(=O)Nc2ncc(Cc3ccccc3Cl)s2)cc1 | 16.4% | 22.2% | 12.3% | 36.5% | 62.1% | 29% | 28.2% | 8.76% (active) | 
5 | CCn1c(SCC(=O)Nc2cccc(C(=O)/C=C/c3ccc(C)cc3)c2)nc2ccccc2c1=O | 56.4% | 7.2% (active) | 90.9% | 97.6% | 80% | 110% | 77.1% | 101% | 91%
6 | NS(=O)(=O)c1ccc(Nc2nc(SCC(=O)c3ccc(Cl)cc3)nc3c2CCCC3)cc1 | 26.9% | 42.8% | 52.3% | 88.3% | 47.7% | 101% | 84.8% | 44.6% | 74.6%
7 | O=C(NCCN1CCCC1)c1ccc(-c2nc3ccc4[nH]ncc4c3c3c2CCCC3)cc1 | -24.4% (active) | -15% (active) | 10.9% | 23.5% | 16% | 0.026% (active) | 1.22% (active) | -1.99% (active) | 93.2%
8 | CCOC(=O)c1c(Nc2ccccc2)nn2c(-c3ccc(OC)cc3)ccnc12 | 76.7% | 75.1% | 94.3% | 90.9% | 98.7% | 101% | 101% | 79.7% | 88.1%
9 | N#C/C(=C\c1ccc(-c2ccc(Cl)cc2Cl)o1)c1ccc(F)cc1 | 90.5% | 85% | 93.8% | 92.2% | 80.4% | 81.9% | 86.5% | 89.9% | 93.7%
10 | N/C(=N\C(N)=N\c1nc2ccccc2s1)c1ccc2ccccc2c1 | -17.6% (active) | 76.7% | 84.8% | 102% | 85% | 116% | 55.3% | 90.9% | 30.3%
11 | Cc1ccc(CSc2nc(-c3ccc(Cl)cc3)c(C#N)c(N3CCOCC3)n2)cc1 | 85.6% | 82.2% | 97.2% | 100% | 89.8% | 98.2% | 106% | 107% | 94.8%
12 | CN1CCN(Cc2ccc(NC(=O)c3cncc(C#Cc4cnn5cccnc45)c3)cc2C(F)(F)F)CC1 | -16.3% (active) | 6.03% (active) | 13.5% | 26% | 27.9% | 28.3% | 5.44% (active) | 27.2% | 26.5%
13 | CC1(COc2ccc3ncc(C#Cc4cncc(C(=O)Nc5cccc(C(F)(F)F)c5)c4)n3n2)COC1 | 56.5% | 92.7% | 81.4% | 81.7% | 82.1% | 96.9% | 62% | 53.6% | 80.3%
14 | NS(=O)(=O)c1ccc(Nc2nc(N/N=C/c3ccc(Cl)cc3)nc(Nc3ccccc3)n2)cc1 | 19% | 54.7% | 67.9% | 83.4% | 83.6% | 104% | 66.8% | 64.7% | 97.5%
15 | CCCC(=O)NC(c1cccnc1)c1cc(C(C)(C)C)c2cccnc2c1O (configuration not stated) | 11.5% | 24.5% | 17.3% | 40.8% | 31.1% | 7.42% (active) | 6.31% (active) | 46.6% | 21.2%
16 | COc1ccccc1NCc1cccn1Cc1ccc(F)cc1 | 100% | 95.2% | 103% | 95.7% | 96.9% | 116% | 88.8% | 105% | 93.7%
17 | Nc1ncc(-c2ccc(NS(=O)(=O)c3ccc(Cl)c(Cl)c3)cc2)[nH]1 | 76.6% | 59.1% | 92.9% | 90.4% | 93.9% | 94.5% | 88.8% | 79.5% | 98.3%
18 | CN1CCN(c2nc(-c3csc(-c4ccccc4)n3)cc3ccccc23)CC1 | -20.7% (active) | 14.1% | 62.4% | 59.4% | 72.7% | 81.8% | 26.2% | 60.6% | 65.8%
19 | Cc1ccc(NC(=O)CNc2cc(C(N)=O)cc(F)c2C)c(Cl)c1 | 95.2% | 90.6% | 99.9% | 87.9% | 75.2% | 104% | 70.6% | 92.8% | 105%
20 | N#Cc1c(Nc2ccccc2)nn2c(-c3ccc([N+](=O)[O-])cc3)ccnc12 | 103% | 94.1% | 99.9% | 99.6% | 108% | 111% | 100% | 102% | 101%
21 | COc1ccc(-c2nc3cc(Cl)c(Cl)cc3n2CC(=O)N=Nc2c(O)[nH]c3ccc(OC)cc23)cc1 | 60.6% | 55.1% | 74.5% | 49.7% | 40.4% | 86.2% | 29.5% | 47.7% | 30.9%

Reference: PubChem BioAssay (NCI)
